Most compounds without a hit are left out; they make up all but 1.5% or so of the library.
Coupling enz: qHTS Assay for Inhibitors of Fructose-1,6-bisphosphate Aldolase from Giardia Lamblia: Coupling assay counterscreen; coupling enzyme system counterscreen, AmpLite Red fluorescence; activity change, negative = inhibition, % at 58.2 µM, hits read low; actives 0.67% (n = 290,000); in the data active = activity change below about -30%
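First, compound is pin-transferred into glyceraldehyde-3-phosphate coupling-enzyme reagent at 57.5 uM final and held 10 min at RT. Next, substrate, coupling system and AmpLite Red are added. After 20 min RT, fluorescence (525/598 nm) is read.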
USP1 inh: Inhibitors of USP1/UAF1: Primary Screen | Ubiquitin carboxyl-terminal hydrolase 1 (Homo sapiens), O94782 | recombinant USP1/UAF1, Ub-Rhodamine cleavage fluorescence | Potency, µM (doses to about 57.1 µM), inactives show at the top dose activity change, negative = inhibition, hits mostly inhibitors | actives 0.23% (n = 390,000) | AID 743255, 2014; note: potency is the fitted concentration of half-maximal effect; nearly all actives have a fitted effect of over 60% in size
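1 nM enzyme complex + cpd, 15 min RT; start with Ub-Rho 150nM final; kinetic fluorescence ex 480/em 540, 6 reads q60 s. Buffer 50mM HEPES pH 7.8, 0.5mM EDTA, 0.1 mg/ml BSA, 1mM TCEP, 0.01% Tween-20.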
GALK inh: qHTS Assay for Inhibitors of Human Galactokinase (GALK); actives 0.007% (n = 270,000); Purified GALK, Kinase-Glo residual ATP luminescence; AID 1868, 2009; Potency, µM (top dose mostly 57.5 µM), without a hit: at the highest dose activity change, negative = inhibition, usual class: inhibitors; note: potency is the fitted concentration of half-maximal effect
Target sequence (P51570 whole entry, looked up): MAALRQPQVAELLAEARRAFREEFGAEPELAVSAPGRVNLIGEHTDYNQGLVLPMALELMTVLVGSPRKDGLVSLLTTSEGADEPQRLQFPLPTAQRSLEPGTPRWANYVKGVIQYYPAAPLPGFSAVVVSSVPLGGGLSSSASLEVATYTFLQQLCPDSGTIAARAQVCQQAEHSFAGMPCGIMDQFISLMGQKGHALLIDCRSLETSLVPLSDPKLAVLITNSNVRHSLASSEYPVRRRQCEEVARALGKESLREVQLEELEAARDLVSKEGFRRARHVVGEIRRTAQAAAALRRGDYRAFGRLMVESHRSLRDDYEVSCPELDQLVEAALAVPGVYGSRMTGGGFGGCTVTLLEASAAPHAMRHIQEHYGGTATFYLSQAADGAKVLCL
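The enzyme phosphorylates galactose (100 uM) using ATP (35 uM); inhibition is detected as higher residual ATP, quantified by bioluminescence after 1 h reaction at room temperature, pH 8.0.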
TrxR1 substrate: qHTS Assay for Substrates of Mammalian Selenoprotein Thioredoxin Reductase 1 (TrxR1): qHTS; actives 0.01% (n = 390,000); purified TrxR1 substrate turnover, NADPH consumption readout; Thioredoxin reductase 1, cytoplasmic (Rattus norvegicus), O89049; Potency, µM (highest dose often 114 µM), inactives show at the top dose activity change, negative = substrate turnover; AID 588456, 2011; note: potency is the fitted concentration of half-maximal effect; nearly all actives have a fitted effect of over 50% in size
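Rat TrxR1, dispensed at 90 nM, was prereduced with 400 uM NADPH (final) for 5 min at ~22 deg C, then incubated with compound 15 min before 400 uM selenite. A first-read NADPH fluorescence drop versus no-compound background flagged substrates.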
TrxR1 inh: qHTS Assay for Inhibitors of Mammalian Selenoprotein Thioredoxin Reductase 1 (TrxR1): qHTS; recombinant rTrxR1, NADPH fluorescence consumption, selenite substrate; Potency, µM (highest dose often 114 µM), without a hit: top-dose activity change, negative = inhibition, usual class: inhibitors; actives 1% (n = 390,000); AID 588453, 2011; note: potency is the fitted concentration of half-maximal effect; nearly all actives have a fitted effect of over 65% in size
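Rat TrxR1 (90 nM in the dispensed reagent) was pre-reduced with 400 uM NADPH for 5 min at room temperature, then incubated with compound for 15 min. After 400 uM selenite was added, NADPH fluorescence (Ex 340/Em 450 nm) was followed for 8 min.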
Active calls of the source: *; i = inactive; ? = inconclusive; . = no result shown; [ ] = remark or other dose. Unless noted, calls come from the whole dose curve; as a rule, active = well fitted curve in the direction sought with a large enough effect; inconclusive = small, poorly fitted or top-dose-only effect, or another doubt; inactive = no such curve, though single readings can be large; an effect the other way counts as inactive or inconclusive. % is set by controls: 0 for no effect and ±100 for the full control effect.

SMILES	Coupling enz	USP1 inh	GALK inh	TrxR1 substrate	TrxR1 inh
O=C(N/C(C(=O)N1CCOCC1)=C(\Sc1ncccn1)c1ccccc1)c1ccccc1	3.3	-10.4%	1.1%	-3.9%	50.1µM*
Cc1ccccc1N/C(=C(/C(Cl)=C(Cl)Cl)[N+](=O)[O-])n1nnc2ccccc21	0.3	-16.7%	0.1%	4.4%[57.1 µM]	10µM*
Cc1ccccc1NC(=S)NC(=O)/C=C/c1ccco1	0.4	-4.9%	5.0%	4.8%	15.8µM*
Cc1cc(C)c[n+](C2=C([O-])c3ccccc3C(=O)/C2=N\S(=O)(=O)c2cccs2)c1	-0.3	?	-2.5%	4.2%	16.3%
CCCCCCCCNS(=O)(=O)CCNC1CC1	.	?	.	-5.2%	44.7µM*
O=C(/C=C/c1ccc(O)cc1)c1ccc(NC2=C(N3CCCCC3)C(=O)c3ccccc3C2=O)cc1	-45.7*	15.8µM*	-2.5%	-10.5%	44.7µM*
CC[C@H](C)[C@H](NC(=O)[C@H](Cc1ccccc1)NC(=O)[C@H](CC(C)C)NC(=O)[C@H](CCSC)NC(=O)[C@H](CCC(=O)O)NC(=O)[C@H](CCC(=O)O)NC(=O)[C@H](CC(=O)O)NC(=O)[C@H](CO)NC(=O)[C@@H]1CCCN1C(=O)[C@H](CCCCN)NC(=O)[C@@H](N)[C@@H](C)O)C(=O)N[C@@H](Cc1ccc(O)cc1)C(=O)NCC(=O)N[C@@H](Cc1cnc[nH]1)C(=O)N[C@@H](Cc1ccc(O)cc1)C(=O)N[C@@H](CCCCN)C(=O)N[C@@H](CCC(N)=O)C(=O)N[C@@H](C)C(=O)N[C@H](C(=O)N[C@H](C(=O)NCC(=O)N[C@@H](CC(=O)O)C(=O)N[C@H](C(=O)N[C@@H](CC(N)=O)C(=O)N[C@H](C(=O)N[C@@H](CCC(=O)O)C(=O)N[C@@H](CCCNC(=N)N)C(=O)N1CCC[C@H]1C(=O)NCC(=O)N[C@@H](CCSC)C(=O)N[C@@H](CC(C)C)C(=O)N[C@@H](CC(=O)O)C(=O)N[C@@H](Cc1ccccc1)C(=O)N[C@H](C(=O)O)[C@@H](C)O)[C@@H](C)O)[C@@H](C)CC)C(C)C)[C@@H](C)O	0.7	.	.	.	.
CC1=C(\C=C/C(C)=C/C=C\C(C)=C\C(=O)O)C(C)(C)CCC1	3.3	.	.	.	.
COc1ccc(C(=O)OCC(=O)NC(=O)NC2CCCC2)cc1[N+](=O)[O-]	.	-22.2%	.	-4.8%[57.1 µM]	8.6%
COC(=O)C(CC(=O)c1ccc(Br)cc1)n1nc(C)cc1C (stereo not given)	-0.5	-20.2%	6.5%	8.8%	8.91µM*
COC(=O)c1nn(-c2ccc(OC)cc2)c(=O)c2c(N)sc(C)c12	-52.0*	-21.6%	.	4.5%	5.9%[57.1 µM]
O=C1CS(=O)(=O)N(Cc2cccc(F)c2)c2ccc(Br)cc21	.	?	.	-4.2%	79.4µM*
COc1ccccc1CNc1cc(-c2ccccc2)nc2nncn12	.	-28.0%	.	-1.9%	35.5µM*
Clc1ccc(-c2ccc(-c3nn4c(-c5ccco5)nnc4s3)o2)cc1	.	-7.5%	.	6.0%	?
Oc1ccc2c(c1)c1c3n2CCNC3CCC1 (stereo not given)	-6.2	-20.8%	-0.1%	12.6%[57.1 µM]	8.2%[57.1 µM]
CCc1nnc(NS(=O)(=O)c2ccc(NC(=O)c3ccc(Cl)cc3)cc2)s1	7.2	-13.8%	-2.2%	0.2%	24.1%
CCOc1ccccc1C1C(C#N)=C(N)Oc2n[nH]c(CC)c21 (stereo not given)	-1.3	-21.7%	-1.1%	9.4%	2.0%
CCCCc1cc(=O)oc2c(CN(C)C)c(O)ccc12	2.2	2.5%	1.8%	i	?
C[N+]1(CC(=O)c2ccc(Cl)cc2)CCOCC1	.	.	.	4.6%	2.7%
CCOC(=O)/C=C/c1ccc2c(c1)S(=O)(=O)N(C1CCCC1)[C@H]2CC(=O)OCC	.	.	.	-8.0%	22.7%
Cc1cc(=O)c(C(=O)c2ccccc2)c(C)o1	.	-4.9%	.	7.7%	4.1%
COc1ccc(C2=CC(=O)N(Nc3ccccc3)C2=O)cc1	-1.0	-15.1%	-0.1%	-4.0%[57.1 µM]	?
Nc1[nH]c(=S)nc2nnsc12	.	.	.	-0.5%	-6.3%
COc1ccc2c(c1)OCC1=C2CCC2(C)C(=O)CC=C12 (stereo not given)	-34.0*	.	0.7%	.	.
O=C1/C(=N\S(=O)(=O)c2cccs2)C([n+]2cccc(Cc3ccccc3)c2)=C([O-])c2ccccc21	-38.2*	?	-3.7%	2.9%[57.1 µM]	26.5%[57.1 µM]
CC(C)(C)c1ccc(/C([O-])=C(/C(=S)NCc2ccco2)[n+]2ccccc2)cc1	-30.4*	.	-1.0%	.	.
Cc1cc(O)c(C(C)C)cc1N=Cc1ccc(N(C)C)cc1	.	31.6µM*	.	?	?
Cc1ccc2c(c1)c(/C=C/c1cc[n+](C)cc1)c(C)n2C	-1.6	22.4µM*	-2.6%	-1.2%[57.1 µM]	25.7%[57.1 µM]
COc1ccc(CCn2c3c(c(=O)[nH]c2=S)CN(c2ccccc2)CN3)cc1OC	.	.	.	4.7%	-10.4%

High-throughput results as filed in PubChem.
